Screening results from PubChem.
Rows were chosen to be rich in hits. Some 27% of all compounds tested hit in one or more screens of this group.
EphB4 ephrin blk = EphB4-ephrin-B2 interaction antagonists, primary screen, biochemical, TNYL-RAW peptide probe, fluorescence polarization; Ephrin type-B receptor 4 (Homo sapiens), P54760; EphB4 LBD / TNYL-RAW-Alexa532 peptide; inhibition, % at 7 µM; 97,000 compounds, 0.15% hits;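 active = inhibition above the screen-wide mean inhibition plus 3 SD, cut at about 15% in these data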
CYP2C19 act = human CYP2C19 activators, primary screen, biochemical, luminescence. AID 1025, 2008. recombinant CYP2C19, luciferin-H EGE luminescence; hits give high values; 0 = fully inhibited enzyme, 1 = untreated enzyme. Cytochrome P450 2C19 (Homo sapiens), P33261. activation factor at 5 µM. 96,000 tested, under 10 active;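 active = activation factor of at least 2 at 5 µM in the primary screen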
CYP2C9 act = human CYP2C9 activators, primary screen, biochemical, luminescence; recombinant CYP2C9, luciferin-H conversion; hits give high values; factor 1 = untreated enzyme, 0 = blocked; activation factor at 5 µM; 96,000 compounds, 1.4% hits;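 active = activation factor of 2 or more for CYP2C9 at a 5 µM dose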
CYP2C9 inh = blockers of cytochrome P450 2C9 activity – biochemical, luminescence, ADME assay, primary screen; 96,000 compounds, 20% hits; AID 777, 2007; CYP2C9 Supersomes, luciferin-H conversion; P11712; inhibition, % at 5 µM;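 active = blocking of liver enzyme CYP2C9 beyond about 50% at 5 µM, limit read from the data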
CYP2C19 inh = blockers of cytochrome P450 2C19 activity – biochemical, luminescence, ADME assay, primary screen. inhibition, % at 5 µM. P33261. CYP2C19 Supersomes, luciferin-H EGE luminescence, 30 min. AID 778, 2007. 96,000 compounds, 21% hits;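 active = CYP2C19 inhibition above a set limit at 5 µM in the primary screen, cut at about 50% in these data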
Of the large screens only hits and unclear results are named; the others gave an inactive call.

O=C1CC(c2ccccc2)Cc2nc3nc(C(F)(F)F)nn3cc21 (stereo not given)	CYP2C9 inh 62
NC1=NC(c2ccc(Br)cc2)n2c(nc3ccccc32)N1 (stereo not given)	CYP2C19 inh 94.2
COC(=O)c1ccc(S(=O)(=O)N2CCCCCC2)cc1	none
C=CCc1cc(/C=N/NC(=O)CSc2nnc(CCCc3ccc(OC)cc3)o2)cc(OC)c1O	CYP2C9 inh 80, CYP2C19 inh 89
COC(=O)CCCC(=O)Nc1ccc(Cl)c(Cl)c1	none (no result: CYP2C19 act, CYP2C9 act, CYP2C9 inh, CYP2C19 inh)
CCOC(=O)Nc1ccc(C(=O)Oc2ccccc2)c(O)c1	none
CCn1c(=O)n(CC(=O)Nc2cccc(OC)c2)c(=O)c2ccccc21	none (no result: EphB4 ephrin blk)
CCCC1=C(C(=O)OCC)C(c2ccc(O)cc2)n2ncnc2N1 (stereo not given)	CYP2C9 inh 93
COC(=O)CC1C(=O)NCCN1C(=O)CSc1nnc(Nc2ccc(C)cc2)s1 (stereo not given)	none
COC(=O)c1ccc(C(=O)OC)c(NC(=O)COC(=O)C23CC4CC(CC(O)(C4)C2)C3)c1	CYP2C9 inh 57.5
CSc1ncccc1C(=O)OCC(=O)N(CC(C)C)C1CCS(=O)(=O)C1 (stereo not given)	none
Cc1cc(C)nc(SCC(=O)Nc2ccc(S(=O)(=O)NCCO)cc2)n1	none
CCOC(=O)Nc1sc2c(c1C(=O)OCC)CCC2	none
Clc1ss/c(=N\c2ccccn2)c1Cl	none
CC(C)(C)C(=O)Nc1ccccc1N1CCN(C(=O)c2ccc(Cl)cc2)CC1	CYP2C9 inh 75.0, CYP2C19 inh 76.4
Brc1ccc(/C=C/C=N/Nc2nc3ccccc3s2)cc1	none
CC(Nc1ccc(Br)cc1)C(=O)N/N=C/c1ccccc1OCc1ccccc1 (stereo not given)	CYP2C9 inh 95.3, CYP2C19 inh 89.3
COc1ccc(-n2c(N)c(C(=O)NCC3CCCO3)sc2=S)cc1 (stereo not given)	none
CC1CCCC(C)N1S(=O)(=O)c1ccc(NC(=O)CCn2cnc3ccccc3c2=O)cc1 (stereo not given)	none
COc1ccc(CN(CCN(C)C)Cc2ccccc2)c(OC)c1	CYP2C19 inh 81.5
CCc1cccc2c(SCC(=O)NCC3CCCO3)nc(-c3ccc(F)cc3)nc12 (stereo not given)	none
CCC(Sc1nc2sc(C(=O)OC)c(C)c2c(=O)n1N)C(=O)NCC1CCCO1 (stereo not given)	CYP2C9 inh 93.3, CYP2C19 inh 93.9
CCOC(=O)C(C)Sc1nnc(Cn2c(=O)sc3ccccc32)n1-c1ccccc1 (stereo not given)	CYP2C9 inh 80.3, CYP2C19 inh 69.4
c1ccc(C2C3=C(CCCC3)Nc3ncnn32)cc1 (stereo not given)	none
CCOc1cc(/C=N/O)cc(Br)c1OCc1ccc(Cl)cc1	none
Cc1cc(NC(=O)CSc2nc3c(c(=O)n2-c2ccccc2)SC(C)C3)no1 (stereo not given)	none (no result: EphB4 ephrin blk)
O=c1c(F)cn(C2CCCO2)c(=O)n1Cc1c(F)cccc1Cl (stereo not given)	CYP2C19 inh 92
O=C(Nc1ccc(-c2csc(-c3ccccc3)n2)cc1)c1ccccc1	none
Cc1cccc(C)c1N(CC(=O)N1CCN(C)CC1)S(C)(=O)=O	none
CCOc1ccccc1N1CC(C(=O)N2CCc3ccccc3C2)CC1=O (stereo not given)	none
Cc1nnsc1C(=O)Nc1ccc(Cl)cc1Cl	none
Cc1[nH]nc2c1C(c1cccnc1)N(c1ccc(Br)cc1)C2=O (stereo not given)	none (no result: CYP2C19 act, CYP2C9 act, CYP2C9 inh, CYP2C19 inh)
CCCCCOC(=O)C1=C(C)Nc2ncnn2C1c1cccs1 (stereo not given)	CYP2C19 inh 78
Cc1ccc(S(=O)(=O)N2CCN(S(=O)(=O)N3CCCCC3)CC2)c(C)c1	none
CC(C)CCn1c(N2CCN(Cc3ccccc3)CC2)nc2c1c(=O)[nH]c(=O)n2C	CYP2C9 inh 76.0, CYP2C19 inh 77.4
COc1ccc(S(=O)(=O)N2CCN(C(=O)c3cnc(C)cn3)CC2)cc1	CYP2C19 inh 50
O=C(CSc1nc2c([nH]c3ccccc32)c(=O)n1-c1cccc(Cl)c1)N1CCOCC1	none (no result: CYP2C19 act, CYP2C9 act, CYP2C9 inh, CYP2C19 inh)
CCC(C)(C)n1nnnc1CN(Cc1cccs1)Cc1cc2cc(OC)ccc2[nH]c1=O	CYP2C9 inh 59.3, CYP2C19 inh 70.1 (no result: EphB4 ephrin blk)
COc1ccc(-c2nc(-c3ccccc3)[nH]c(=O)c2C#N)cc1	CYP2C9 inh 65.3
COC(=O)c1cccc(NC(=O)CCCOc2cccc(C)c2)c1	CYP2C9 inh 58.0, CYP2C19 inh 76.2
Cn1c(SCC(=O)N2CCOCC2)nnc1-c1cccc(NC(=O)c2ccccc2F)c1	none
CCC(Oc1ccccc1)C(=O)N1CCC(C(N)=O)CC1 (stereo not given)	none
CN1CCC(OC(=O)COc2ccc(C(C)(C)C)cc2)CC1	none
O=C(COc1ccc(-c2ccccc2)cc1)N1CCN(S(=O)(=O)Cc2ccccc2)CC1	CYP2C9 inh 53.3
O=C(CCN1Cc2ccccc2C1)c1ccc2c(c1)OCCO2	CYP2C9 inh 52
N#Cc1c(N2CCCCC2)nc(N2CCCCC2)c2c1CCN(Cc1ccccc1)C2	CYP2C9 inh 95.8, CYP2C19 inh 67.8
Cc1nc2c(-c3ccccc3)c(C)nn2c(C)c1CCC(=O)O	none
O=C(OCn1nnc2ccccc2c1=O)c1ccc(Br)o1	none (no result: CYP2C19 act, CYP2C9 act, CYP2C9 inh, CYP2C19 inh)
O=C1OC(OC2CCCCC2)(c2ccccc2)c2ccccc21 (stereo not given)	none
O=C(Nc1ccc(S(=O)(=O)N2CCCC2)cc1)N1c2ccccc2Sc2ccccc21	CYP2C9 inh 74.3
CC(C)(C)n1nnnc1C(c1cccs1)N(Cc1cccnc1)Cc1ccco1 (stereo not given)	CYP2C9 inh 82.6, CYP2C19 inh 85.5
Cc1nc2ccc(NS(=O)(=O)c3ccc4c(c3)OCCO4)cc2s1	CYP2C9 inh 98, CYP2C19 inh 98
COc1ccccc1CNC(=O)CN(C)CC(=O)Nc1cccc(F)c1	CYP2C9 inh 85, CYP2C19 inh 92
N#Cc1c(N)nc2c(c1N)CC(=O)N2c1ccc(Cl)cc1	CYP2C19 inh 52
COc1ccc(/C=C(/NC(C)=O)C(=O)O)cc1	none
Cc1n[nH]c(C)c1S(=O)(=O)N1CCCC(C(=O)N2CCN(c3ccc(Cl)cc3)CC2)C1 (stereo not given)	none
CC(C)CCNC(=O)NC(=O)CSc1nnc2ccccn12	none
CCOC(=O)c1cnc2c(-c3ccccc3)c(C)nn2c1N	none
CC(C)CCNC(=O)CN(C(=O)CCC(=O)Nc1ccccn1)c1ccc2c(c1)OCO2	CYP2C9 inh 58
CCOc1ccc(C(Nc2ccc(C)cc2)P2(=O)OCCC(C)O2)cc1 (stereo not given)	CYP2C9 inh 58, CYP2C19 inh 54
